The full ranking holds about 68,000 sequences; the median of “fluorescence intensity (a.u.)” is about 9,100, and the highest 2% start at about 16,000. What follows is part of a selection rich in the highest values, with near analogues and random picks from the rest.
molecular target: OsWRKY34 (Oryza sativa, UniProt Q0JBA9 1-250); test: protein-binding microarray (RPBM); PBS, 2% BSA, 51.3 ng/ul salmon testes DNA, 50 uM zinc acetate, 200 nM TF, 25 C, 1 h; high values mean tight binding; settings: protein: recombinant; tags: N-terminal polyhistidine and DsRed monomer fusion (pET32a); label: CyDye5-dUTP incorporated in the synthesized complementary strand; 3' TTTTT single-stranded linker to array surface; dsDNA, one strand shown
Procedure, shortened: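 Polyhistidine-tagged DsRed fusions of transcription factors, joined at the N-terminus, were expressed in E. coli BL21-CodonPlus and isolated on Ni–NTA. They were incubated at 200 nM for 1 h at 25 °C on a custom Agilent array, double-stranded and BSA-blocked, in PBS with 2% BSA, salmon testes DNA and 50 µM zinc acetate. The binding signal is per-feature fluorescence intensity (arbitrary units) read on an Axon 4000B scanner after washing.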

OsWRKY34, sequence (Q0JBA9 entry or part of it): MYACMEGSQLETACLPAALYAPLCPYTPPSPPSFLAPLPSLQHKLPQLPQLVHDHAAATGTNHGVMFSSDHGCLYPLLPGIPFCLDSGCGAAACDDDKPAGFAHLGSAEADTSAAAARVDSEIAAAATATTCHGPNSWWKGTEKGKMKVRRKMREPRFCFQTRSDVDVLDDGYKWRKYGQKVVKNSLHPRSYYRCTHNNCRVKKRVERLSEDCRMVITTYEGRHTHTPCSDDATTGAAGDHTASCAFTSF

Sequence | binding signal
TGACTTTTTTAAATATGTTTGACCGTTCGTCTTATTGAAACGGAGTCACCTAGTGCAG | 8190 fluorescence intensity (a.u.)
TGGATGTCGCCGTCGGCGGGGTGGTGGGATTTGGAACTGGCGGAGTCACCTAGTGCAG | 12500 fluorescence intensity (a.u.)
AATACATTTTACCTCGATTGTTATTAGCATATTTTTTTTGCGGAGTCACCTAGTGCAG | 8890 fluorescence intensity (a.u.)
GTGCCACTCTGTCTCTTCCGTCCATAGCGCCGTCGTCTTCCGGAGTCACCTAGTGCAG | 17300 fluorescence intensity (a.u.)
TGTACTTCAAAAATTTACTTTACCGTGTGTTTTATTTTTTCGGAGTCACCTAGTGCAG | 9650 fluorescence intensity (a.u.)
TATTTTCGTCCGGTTTTTTCCACTCACCAGTCACCACCCCCGGAGTCACCTAGTGCAG | 8490 fluorescence intensity (a.u.)
CTTAGCTCGTATGTAGACTTTTGATGGCTTAATCCTATTTCGGAGTCACCTAGTGCAG | 8550 fluorescence intensity (a.u.)
ATGGTGGGCTGTGGGTGCATGGTTTTGCTGGTCGCACCCACGGAGTCACCTAGTGCAG | 11100 fluorescence intensity (a.u.)
CTATTATAGCGTGTCGGACACTGACTCCTCCCATGTTCCTCGGAGTCACCTAGTGCAG | 11100 fluorescence intensity (a.u.)
CTGGTAGGATTGCTGCTTGCTTTGCCTTCACGTCATTATCCGGAGTCACCTAGTGCAG | 11200 fluorescence intensity (a.u.)
AAATTATAACGAGGGGTGAGGGGCTAAGAACCTATTTTCGCGGAGTCACCTAGTGCAG | 9700 fluorescence intensity (a.u.)
CGATCTTGCCCTGGTTGGTTGGTGGTGGTGGTGGGTTTTGCGGAGTCACCTAGTGCAG | 37100 fluorescence intensity (a.u.)
CTCCTCATCCATCCACCACACCACTTGCCTCCAAACAAAACGGAGTCACCTAGTGCAG | 9340 fluorescence intensity (a.u.)
AACTATTTTCATCCCTCGAGGACATATCTCCTCGTTGTTTCGGAGTCACCTAGTGCAG | 11100 fluorescence intensity (a.u.)
GTATGACGCCGTTGACTTTTCGATCAACGTTTGACTATTTCGGAGTCACCTAGTGCAG | 25300 fluorescence intensity (a.u.)
GGATCGCGTGGTTTGTGTCGTGTCTTTGCATACGGCGACACGGAGTCACCTAGTGCAG | 8300 fluorescence intensity (a.u.)
CGGTTGCGGGTGGGCAGCGGCAGCGTCGCCGGCTGGGGCGCGGAGTCACCTAGTGCAG | 9840 fluorescence intensity (a.u.)
TGTCAGCCTCGTCCGGCTTCATCCCGTTGCGTCCCATTTTCGGAGTCACCTAGTGCAG | 17600 fluorescence intensity (a.u.)
CTTTGTGCTGGACCGACGACGTCGTTCGCTCTTTTATCCTCGGAGTCACCTAGTGCAG | 9040 fluorescence intensity (a.u.)
ACCTGTGCTTGATGGGATGGAAGCTTGGATTAGGTTGGTTCGGAGTCACCTAGTGCAG | 8560 fluorescence intensity (a.u.)
CACGTCGCCTCGTTTCTTGCCTCGCCGCTCGTCACTCGGCCGGAGTCACCTAGTGCAG | 9810 fluorescence intensity (a.u.)
CACCACACGTCACGCTTCCACCTCCACCTCCACCTCACTGCGGAGTCACCTAGTGCAG | 11900 fluorescence intensity (a.u.)
GCTTCGGCCCAACAACATTCCACTCGGCCCAACAACCACCCGGAGTCACCTAGTGCAG | 9750 fluorescence intensity (a.u.)
TTGGTGGGTGGCGCGGTGGCCGGACCTGGGGTGGTGGGCGCGGAGTCACCTAGTGCAG | 15900 fluorescence intensity (a.u.)

Sequence | binding signal
GTCGTCTCATACCAATCGTGCGGCGGCGGCGGCGGGGATGCGGAGTCACCTAGTGCAG | 10400 fluorescence intensity (a.u.)
ATCCATTTCCAGCTTCGTCTTCATCTTGGCTTGGCGCGCTCGGAGTCACCTAGTGCAG | 17800 fluorescence intensity (a.u.)
ACCATTGATTTTTCAGTACGTGTTTGACCATTCGTCTTATCGGAGTCACCTAGTGCAG | 13300 fluorescence intensity (a.u.)
GCATCTCCACAGTCCACACTGTGCGCGCCATTCTTATCCTCGGAGTCACCTAGTGCAG | 14100 fluorescence intensity (a.u.)
CGAATGGTCAAACATGTAGAAAAAAGTCAACGGTGTCATCCGGAGTCACCTAGTGCAG | 16900 fluorescence intensity (a.u.)
TATTTGTCATTCGCTGTCTATGACATATGAGCCCTCATGTCGGAGTCACCTAGTGCAG | 8280 fluorescence intensity (a.u.)
TCATCTCCATCTTTTTATTTACACGCACACTTCTCAAACTCGGAGTCACCTAGTGCAG | 11100 fluorescence intensity (a.u.)
TTTTCATTGTGTTGTAGCCAACAGCCACATTGTTTTCTTTCGGAGTCACCTAGTGCAG | 8080 fluorescence intensity (a.u.)
GCTAAATACCAGCGAAGCAGTCGCCCGCGCAAACGCGCGCCGGAGTCACCTAGTGCAG | 8220 fluorescence intensity (a.u.)
TATTTCTATATGGACTTTGTTTTTTCTTTTTCTTCTTTTTCGGAGTCACCTAGTGCAG | 13100 fluorescence intensity (a.u.)
CTGCTCGGAGCACACACAACCACCACTCACCACCAACATGCGGAGTCACCTAGTGCAG | 9280 fluorescence intensity (a.u.)
CCCCAACCCGCCGCCAGCCACCGAGCTCGCCACCGTCTCCCGGAGTCACCTAGTGCAG | 8970 fluorescence intensity (a.u.)
CGTGTTGGGGTTCTCTTCCTGCTGCTTTGGCCACCTGGGACGGAGTCACCTAGTGCAG | 12500 fluorescence intensity (a.u.)
AGCTATTTTACATGTTATTTTTTCATTGTTATCGTACTAACGGAGTCACCTAGTGCAG | 10500 fluorescence intensity (a.u.)
GGTATCTGTTGCTGCTTGCTGGTTCTCGTGCTATTGTTCTCGGAGTCACCTAGTGCAG | 19900 fluorescence intensity (a.u.)
CTCTCTTTCTCTTCCATTTCTTGAAACTTGTATGGAGGTTCGGAGTCACCTAGTGCAG | 9410 fluorescence intensity (a.u.)
GCAACCTCAGGATGCTCCACGAGCTTTCTCTTAGCTACAACGGAGTCACCTAGTGCAG | 17000 fluorescence intensity (a.u.)
CTGGTCAGAGTCCCCAACCAAAAGCATTTCTCCTGCCTTCCGGAGTCACCTAGTGCAG | 8660 fluorescence intensity (a.u.)
ACTTAATCCATTTTCTTTTCTTCTCCTATTTTTCCATCAACGGAGTCACCTAGTGCAG | 9970 fluorescence intensity (a.u.)
TTTGGTTCACGCGGCGCGGGCGGGGAGTGGGAGGGGCATGCGGAGTCACCTAGTGCAG | 24100 fluorescence intensity (a.u.)
TCTAGGTTCTGTTCTATTCGGTTCTAGGTTATCATATTTTCGGAGTCACCTAGTGCAG | 12100 fluorescence intensity (a.u.)
TAATTGTCTTCGTCAGGATCTTCTGCTAATTGTTTGATTTCGGAGTCACCTAGTGCAG | 8680 fluorescence intensity (a.u.)
CTTTCTTATTGACTATTTTATTATTTGAGGTCATTTAGGGCGGAGTCACCTAGTGCAG | 9310 fluorescence intensity (a.u.)

From article PMC7819943, “Rice protein-binding microarrays: a tool to detect cis-acting elements near promoter regions in rice”
